The target in assay [1] is Glucocorticoid receptor (Homo sapiens) (UniProt P04150). The experiment in a line: qHTS assay for small molecule agonists of glucocorticoid receptor signaling (AID 588532; active means well fitted curve in the direction sought with a large enough effect in the signal ratio, with a control signal flat; the % refers to the signal ratio; further: potency means the concentration at half of the fitted maximal effect;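 on activation: 100% = dexamethasone at 0.1 µM and 0% = DMSO only wells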). To be noted: HeLa MMTV-bla, beta-lactamase ratio, agonist, 18 h; activation: stronger effect = higher value, percent of dexamethasone control, DMSO zero. An outline of the steps: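 MMTV-bla HeLa, beta-lactamase reporter; medium with 1% charcoal/dextran-stripped FBS; cpds up to 92 uM, 18 h, 37 C; CCF4 readout 460/530 nm; Hill fit → EC50, efficacy vs 0.1 uM dexamethasone = 100%.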
A general note: qHTS replaces the single test concentration by a dilution series.

Assay [2] has the same target. The assay is described as follows: qHTS assay for small molecule antagonists of glucocorticoid receptor signaling (AID 588533; active means well fitted inhibition curve with a large enough effect in the signal ratio, with a control signal flat, not every such curve was filed as active; the % refers to the signal ratio;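 further: cells stimulated with 2 nM dexamethasone as agonist; on the % scale 0 is the no-effect control and ±100 the full control effect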). The method, boiled down: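 Antagonist-mode qHTS: compound titrations added to GRE-bla HeLa cells, then dexamethasone 2 nM final; 18 h, 37 C. CCF4 FRET fluorescence normalized to dexamethasone and DMSO; IC50 from Hill fit.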
Assay [3] deals with Peroxisome proliferator-activated receptor gamma (Homo sapiens) (UniProt P37231). The assay is described as follows: qHTS assay for small molecule antagonists of peroxisome proliferator-activated receptor gamma signaling (AID 588537; active means well fitted inhibition curve with a large enough effect in the signal ratio, with a control signal flat, not every such curve was filed as active; the % refers to the signal ratio;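 further: reporter cells co-stimulated with 50 nM rosiglitazone agonist during compound treatment; % of control where 0% means no effect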). An outline of the steps: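 Compounds are tested as concentration series for inhibition of rosiglitazone-driven (50 nM) reporter expression in GeneBLAzer PPAR-gamma-UAS-bla HEK293 cells. After 16 h at 37 C, CCF4 substrate is added for 2 h at room temperature and blue/green fluorescence is measured.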

Assay [4] has as its target Vitamin D3 receptor (Homo sapiens) (UniProt P11473). The experiment in a line: qHTS assay for small molecule antagonists of vitamin D receptor signaling (AID 588541; calls by dose curve;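 further: receptor activated by calcitriol during compound treatment; series mostly up to about 77 µM; on the % scale 0 is the no-effect control and ±100 the full control effect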). The method, boiled down: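 VDR-UAS-bla HEK293T cells (2000/well, 2% charcoal-stripped FBS) were treated with titrated compounds plus 1-alpha,25-dihydroxyvitamin D3 (50 nM or 3 nM final) for 16 h at 37 C. CCF4 beta-lactamase fluorescence was read; Hill fits gave IC50.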

Assay [5] shares this target. The assay is described as follows: qHTS assay for small molecule agonists of vitamin D receptor signaling (AID 588543; calls by dose curve;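 further: 0% = DMSO basal and 100% = reference agonist control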). The method, boiled down: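 Agonist-mode beta-lactamase reporter: HEK293T VDR-UAS-bla cells in charcoal-stripped 2% FBS, compound series 16 h 37 C, CCF4 2 h RT. EC50 from Hill fit, scaled against DMSO and 50 nM calcitriol control.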
A short description of assay [6]: qHTS assay for small molecule agonists of retinoid X receptor alpha signaling (AID 588544; calls by dose curve;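 on activation: 0% = DMSO basal wells and 100% = reference agonist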). To be noted: HEK293T RXRa-UAS-bla, beta-lactamase reporter, 18 h; 530 nm emission.
Assay [7] deals with Retinoic acid receptor RXR-alpha (Homo sapiens) (UniProt P19793). The assay is described as above.
Assay [8] concerns the target Thyroid hormone receptor beta (Homo sapiens) (UniProt P10828). The assay is described as follows: qHTS assay for small molecule agonists of thyroid hormone receptor beta signaling (AID 588545; calls by dose curve). The method, boiled down: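 Agonist-mode beta-lactamase reporter assay, HEK 293 cells, 2% charcoal/dextran FBS; cells plated 4 hrs, compound 18 hrs at 37 C, CCF4 2 hrs RT. Normalized to 10 nM T3 (100%) and DMSO (0%); Hill fit gives EC50, efficacy.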

Assay [9] is described as follows: qHTS assay for small molecule antagonists of retinoid X receptor alpha signaling (AID 588546; active means well fitted inhibition curve with a large enough effect in the signal ratio, with a control signal flat, not every such curve was filed as active; the % refers to the signal ratio;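 further: cells stimulated with 9-cis-retinoic acid as agonist; on the % scale 0 is the no-effect control and ±100 the full control effect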). To be noted: HEK293T RXRa-UAS-bla, beta-lactamase ratio, antagonist mode; measured here: W530 green channel, cytotoxicity proxy. An outline of the steps:
(§1)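 Beta-lactamase reporter inhibition, read as CCF4 fluorescence ratio (ex 405, em 460/530 nm) after 2 h at RT. HEK293T UAS-bla cells, 2500/well, were stimulated with 9-cis-RA at 500 or 100 nM final alongside test compound for 18 h at 37 C.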

In assay [10] the target is Retinoic acid receptor RXR-alpha (Homo sapiens) (UniProt P19793). Described as above. To be noted: HEK293T RXRa-UAS-bla, beta-lactamase ratio, antagonist mode. The method, boiled down:
as §1

Assay [11] addresses Thyroid hormone receptor beta (Homo sapiens) (UniProt P10828). The assay is described as follows: qHTS assay for small molecule antagonists of thyroid hormone receptor beta signaling (AID 588547; active means well fitted inhibition curve with a large enough effect in the signal ratio, with a control signal flat, not every such curve was filed as active; the % refers to the signal ratio;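 further: cells stimulated with 0.4 nM T3 agonist during compound exposure; series mostly up to about 77 µM; on the % scale 0 is the no-effect control and ±100 the full control effect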). To be noted: TR-UAS-bla HEK293, beta-lactamase ratio, antagonist mode, 18 h. An outline of the steps:
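TR-UAS-bla GripTite HEK293 cells in 2% charcoal/dextran FBS medium were preincubated 4 h at 37 C, given compound (0.59 nM to 92 uM) plus 0.4 nM T3 (final) for 18 h, then CCF4 for 2 h at RT; Hill fit gave IC50.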

Assay [12] has as its target Luciferin 4-monooxygenase (Photinus pyralis) (UniProt P08659). The assay is described as follows: Biochemical firefly luciferase enzyme assay for NPC (AID 624030). Further: nearly all actives have a fitted effect of over 70% in size. Further: potency means the concentration at half of the fitted maximal effect. An outline of the steps: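 Counter-screen for direct inhibition of the luciferase enzyme by approved-drug library compounds, run at 10 nM enzyme in 50 mM Tris acetate (final). Luminescence was read within 5 min of enzyme-buffer addition and normalized to PTC124 versus DMSO (0%).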

Assay [13] can be described thus: S16 Schwann cell viability assay (CellTiter-Glo assay) (AID 624031). Further: nearly all actives have a fitted effect of over 70% in size. Further: potency means the concentration at half of the fitted maximal effect. The method, boiled down: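 Following overnight culture in 10% FBS DMEM, parental S16 rat Schwann cells are dosed for 24 h at 37 °C. Viability is read as CellTiter-Glo luminescence and expressed as % activity relative to DMSO (0%) and no-cell wells.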
Assay [14] concerns the target Glutaminase kidney isoform, mitochondrial (Homo sapiens) (UniProt O94925). The experiment in a line: qHTS for Inhibitors of Glutaminase (GLS): LOPAC Validation (AID 624146).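 Further: glutamate product detected by oxidase and peroxidase coupled Amplex red fluorescence gain; series mostly up to about 46 µM; on the % scale 0 is the no-effect control and ±100 the full control effect; nearly all actives have a fitted effect of over 60% in size.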 The method, boiled down:
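hKGA in 45 mM KH2PO4 pH 8.2, 0.02% Tween-20 with pin-transferred compounds; 1 mM L-glutamine (stock) plus glutamate oxidase/HRP/Amplex Red coupling added. Fluorescence read initially and after 30 min at RT.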

Assay [15] is described as follows: qHTS of Trypanosoma Brucei Inhibitors: LOPAC Validation (AID 624147). Further: 0% is about no effect. The method, boiled down:
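Glycolytic pyruvate kinase of T. brucei was incubated with substrate, test compound and 130 uM ADP for 45 minutes at room temperature. Luminescent Kinase-Glo Plus signal was measured after 10 minutes.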

Assay [16] can be described thus: qHTS assay for small molecule antagonists of peroxisome proliferator-activated receptor delta signaling (AID 588535; active means well fitted inhibition curve with a large enough effect in the signal ratio, with a control signal flat, not every such curve was filed as active; the % refers to the signal ratio;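 on max response: cells co-treated with a PPAR-delta agonist as stimulator during compound exposure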). To be noted: HEK293T PPARd-UAS-bla, beta-lactamase FRET ratio, 18 h; 460 nm channel. An outline of the steps: (§2)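 Inhibition of PPAR-delta response element-driven beta-lactamase expression is measured in HEK293T cells exposed to a compound titration series for 18 hrs at 37 C. Half-maximal inhibition comes from Hill equation fitting.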

Assay [17] addresses Peroxisome proliferator-activated receptor delta (Homo sapiens) (UniProt Q03181). The description is as above. An outline of the steps:
as §2

Assay [18] concerns the target Voltage-gated inwardly rectifying potassium channel KCNH2 (Homo sapiens) (UniProt Q12809). The experiment in a line: qHTS Assay for Small Molecule Inhibitors of the Human hERG Channel Activity (AID 588834).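 Further: lower thallium flux fluorescence means stronger hERG block; nearly all actives have a fitted effect of over 50% in size.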 Further: potency means the concentration at half of the fitted maximal effect. An outline of the steps:
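hERG block measured as reduced thallium-dye (FluxOR) fluorescence after stimulation buffer addition, read over 2 min. Cells were hERG-BacMam-transduced U2OS exposed to compound ~10 min […]; concentration-response fitted with Hill equation for AC50.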

Assay [19] in a line: S16 Schwann cell PMP22 intronic element firefly luciferase assay (AID 624032). Further: nearly all actives have a fitted effect of over 30% in size. Further: potency means the concentration at half of the fitted maximal effect. The method, boiled down:
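Rat S16 Schwann cells stably carrying a PMP22 intronic element-driven Fluc reporter were seeded overnight, then exposed to compounds for 24 h at 37 °C. Luminescence was normalized to PTC124 (positive control) and DMSO (0% activity).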

Assay [20] is described as follows: S16 Schwann cell PMP22 intronic element beta-lactamase assay (AID 624044; calls by dose curve; further: nearly all actives have a fitted effect of over 15% in size; further: potency means the concentration at half of the fitted maximal effect). An outline of the steps:
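Beta-lactamase reporter under a PMP22 intronic regulatory element in stable S16 rat Schwann cells; 24 h compound exposure. 460 nm blue signal normalized between DMSO (0%) and potassium clavulanate, with 535 nm FRET tracking viability; curves classed by r2 and response.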

Inconclusive results are not listed. More than one record can exist for a structure, and the calls need not agree. Active and inactive are the calls of the source. Unless noted, the call rests on the fitted dose curve; in most records, active means well fitted curve in the direction sought with a large enough effect; inconclusive means small, poorly fitted or top-dose-only effect, or another doubt; inactive means no such curve, though single readings can be large; an effect the other way counts as inactive or inconclusive.

Sequence of Peroxisome proliferator-activated receptor gamma (Homo sapiens) (P37231 whole entry, looked up): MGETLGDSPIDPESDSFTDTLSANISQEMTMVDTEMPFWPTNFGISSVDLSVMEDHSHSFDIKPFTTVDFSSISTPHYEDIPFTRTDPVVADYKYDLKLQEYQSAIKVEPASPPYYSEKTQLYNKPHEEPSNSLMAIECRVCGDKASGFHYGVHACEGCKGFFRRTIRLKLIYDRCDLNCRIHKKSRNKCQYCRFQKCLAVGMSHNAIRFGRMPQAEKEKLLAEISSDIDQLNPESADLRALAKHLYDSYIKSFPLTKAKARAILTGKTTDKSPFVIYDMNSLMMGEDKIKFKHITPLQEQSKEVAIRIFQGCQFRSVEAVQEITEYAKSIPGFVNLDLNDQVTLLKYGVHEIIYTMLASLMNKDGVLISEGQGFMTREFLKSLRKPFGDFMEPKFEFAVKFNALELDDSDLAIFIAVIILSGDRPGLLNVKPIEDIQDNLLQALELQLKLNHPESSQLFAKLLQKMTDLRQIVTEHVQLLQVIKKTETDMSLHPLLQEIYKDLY
Sequence of Vitamin D3 receptor (Homo sapiens) (P11473 whole entry, looked up): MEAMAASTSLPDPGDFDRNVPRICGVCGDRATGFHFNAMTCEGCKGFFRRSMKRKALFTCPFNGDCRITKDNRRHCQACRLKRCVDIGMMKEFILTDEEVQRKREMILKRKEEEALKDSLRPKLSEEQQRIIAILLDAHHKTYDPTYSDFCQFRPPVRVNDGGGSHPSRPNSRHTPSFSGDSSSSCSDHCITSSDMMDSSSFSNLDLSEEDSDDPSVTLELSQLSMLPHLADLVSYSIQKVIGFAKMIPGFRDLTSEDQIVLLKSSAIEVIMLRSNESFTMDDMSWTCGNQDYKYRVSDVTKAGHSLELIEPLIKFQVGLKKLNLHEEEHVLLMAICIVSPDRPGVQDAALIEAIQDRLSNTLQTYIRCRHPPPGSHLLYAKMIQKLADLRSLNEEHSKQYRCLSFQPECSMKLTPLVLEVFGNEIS
Sequence of Glucocorticoid receptor (Homo sapiens) (P04150 whole entry, looked up): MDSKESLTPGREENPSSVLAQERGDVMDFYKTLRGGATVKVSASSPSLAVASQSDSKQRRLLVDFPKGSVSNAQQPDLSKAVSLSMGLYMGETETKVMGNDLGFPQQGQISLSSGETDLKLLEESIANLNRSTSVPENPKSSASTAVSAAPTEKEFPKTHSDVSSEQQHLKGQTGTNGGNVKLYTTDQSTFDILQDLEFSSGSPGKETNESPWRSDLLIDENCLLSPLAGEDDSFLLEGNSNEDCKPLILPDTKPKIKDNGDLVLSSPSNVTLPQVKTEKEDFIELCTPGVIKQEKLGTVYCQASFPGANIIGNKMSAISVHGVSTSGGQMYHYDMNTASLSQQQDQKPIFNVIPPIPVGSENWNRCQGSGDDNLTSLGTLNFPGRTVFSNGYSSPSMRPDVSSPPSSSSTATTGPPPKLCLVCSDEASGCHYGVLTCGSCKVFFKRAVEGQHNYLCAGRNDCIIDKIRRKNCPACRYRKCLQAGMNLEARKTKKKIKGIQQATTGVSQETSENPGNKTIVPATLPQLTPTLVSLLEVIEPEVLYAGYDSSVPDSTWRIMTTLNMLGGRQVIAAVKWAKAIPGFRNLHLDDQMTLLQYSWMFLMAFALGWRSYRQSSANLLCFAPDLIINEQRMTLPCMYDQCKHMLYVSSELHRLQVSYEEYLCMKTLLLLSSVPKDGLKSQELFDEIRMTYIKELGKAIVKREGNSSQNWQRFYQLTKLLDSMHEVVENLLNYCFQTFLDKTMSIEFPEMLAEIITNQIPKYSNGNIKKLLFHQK
Sequence of Thyroid hormone receptor beta (Homo sapiens) (P10828 whole entry, looked up): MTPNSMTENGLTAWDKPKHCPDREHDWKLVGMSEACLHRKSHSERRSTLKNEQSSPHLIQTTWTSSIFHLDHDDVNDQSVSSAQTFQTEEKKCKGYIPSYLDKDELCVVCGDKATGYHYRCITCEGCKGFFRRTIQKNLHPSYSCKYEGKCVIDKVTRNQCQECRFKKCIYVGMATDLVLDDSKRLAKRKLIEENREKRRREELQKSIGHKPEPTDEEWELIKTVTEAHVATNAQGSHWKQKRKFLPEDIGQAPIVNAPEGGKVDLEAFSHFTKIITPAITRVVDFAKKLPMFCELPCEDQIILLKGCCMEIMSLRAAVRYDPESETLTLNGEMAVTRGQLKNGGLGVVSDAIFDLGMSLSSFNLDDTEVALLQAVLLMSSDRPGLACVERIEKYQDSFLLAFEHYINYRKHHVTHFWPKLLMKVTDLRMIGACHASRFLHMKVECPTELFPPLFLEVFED
Sequence of Glutaminase kidney isoform, mitochondrial (Homo sapiens) (O94925 whole entry, looked up, canonical isoform): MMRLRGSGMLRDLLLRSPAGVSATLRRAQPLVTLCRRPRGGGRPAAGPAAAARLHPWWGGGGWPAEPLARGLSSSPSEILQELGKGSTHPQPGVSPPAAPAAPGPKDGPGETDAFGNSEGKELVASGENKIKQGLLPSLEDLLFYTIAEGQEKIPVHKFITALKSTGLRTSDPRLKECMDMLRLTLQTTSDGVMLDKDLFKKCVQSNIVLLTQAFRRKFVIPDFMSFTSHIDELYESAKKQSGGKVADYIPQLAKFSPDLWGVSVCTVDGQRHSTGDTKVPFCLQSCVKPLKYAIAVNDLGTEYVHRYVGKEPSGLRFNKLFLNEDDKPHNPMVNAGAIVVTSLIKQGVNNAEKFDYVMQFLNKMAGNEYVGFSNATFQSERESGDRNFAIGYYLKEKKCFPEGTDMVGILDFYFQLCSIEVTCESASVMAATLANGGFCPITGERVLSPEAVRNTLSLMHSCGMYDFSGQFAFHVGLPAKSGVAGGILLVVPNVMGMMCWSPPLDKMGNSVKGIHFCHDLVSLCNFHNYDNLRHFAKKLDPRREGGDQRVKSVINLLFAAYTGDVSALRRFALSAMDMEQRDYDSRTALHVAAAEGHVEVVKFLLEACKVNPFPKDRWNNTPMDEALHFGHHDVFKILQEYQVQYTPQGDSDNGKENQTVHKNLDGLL
Sequence of Luciferin 4-monooxygenase (Photinus pyralis) (P08659 whole entry, looked up): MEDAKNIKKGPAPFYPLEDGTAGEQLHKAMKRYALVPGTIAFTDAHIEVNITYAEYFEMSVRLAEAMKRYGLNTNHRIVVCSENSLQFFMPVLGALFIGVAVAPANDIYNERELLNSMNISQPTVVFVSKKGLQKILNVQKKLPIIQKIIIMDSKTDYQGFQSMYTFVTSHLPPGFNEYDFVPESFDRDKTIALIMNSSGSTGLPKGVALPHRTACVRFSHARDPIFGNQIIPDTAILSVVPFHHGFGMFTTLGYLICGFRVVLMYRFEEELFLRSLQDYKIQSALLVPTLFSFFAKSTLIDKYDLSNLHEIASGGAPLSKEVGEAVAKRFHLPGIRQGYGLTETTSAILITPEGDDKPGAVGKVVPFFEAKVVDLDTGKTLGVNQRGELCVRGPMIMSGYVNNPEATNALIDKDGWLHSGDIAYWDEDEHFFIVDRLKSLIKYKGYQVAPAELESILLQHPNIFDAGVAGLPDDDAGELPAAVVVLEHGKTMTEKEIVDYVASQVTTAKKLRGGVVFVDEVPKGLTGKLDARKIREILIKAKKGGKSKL
Sequence of Retinoic acid receptor RXR-alpha (Homo sapiens) (P19793 whole entry, looked up): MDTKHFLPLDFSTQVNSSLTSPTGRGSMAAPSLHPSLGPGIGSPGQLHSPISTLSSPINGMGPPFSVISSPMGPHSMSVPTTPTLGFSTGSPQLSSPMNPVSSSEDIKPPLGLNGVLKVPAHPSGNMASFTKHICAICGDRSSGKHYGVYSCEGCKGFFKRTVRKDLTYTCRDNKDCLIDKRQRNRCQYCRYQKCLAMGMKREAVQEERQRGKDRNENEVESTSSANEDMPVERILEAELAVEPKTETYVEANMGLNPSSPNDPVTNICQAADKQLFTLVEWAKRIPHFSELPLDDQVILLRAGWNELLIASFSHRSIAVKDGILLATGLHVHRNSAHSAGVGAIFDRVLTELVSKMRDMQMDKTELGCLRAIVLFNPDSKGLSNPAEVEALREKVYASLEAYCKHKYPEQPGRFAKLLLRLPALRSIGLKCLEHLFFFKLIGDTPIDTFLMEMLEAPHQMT
Sequence of Voltage-gated inwardly rectifying potassium channel KCNH2 (Homo sapiens) (Q12809 whole entry, looked up): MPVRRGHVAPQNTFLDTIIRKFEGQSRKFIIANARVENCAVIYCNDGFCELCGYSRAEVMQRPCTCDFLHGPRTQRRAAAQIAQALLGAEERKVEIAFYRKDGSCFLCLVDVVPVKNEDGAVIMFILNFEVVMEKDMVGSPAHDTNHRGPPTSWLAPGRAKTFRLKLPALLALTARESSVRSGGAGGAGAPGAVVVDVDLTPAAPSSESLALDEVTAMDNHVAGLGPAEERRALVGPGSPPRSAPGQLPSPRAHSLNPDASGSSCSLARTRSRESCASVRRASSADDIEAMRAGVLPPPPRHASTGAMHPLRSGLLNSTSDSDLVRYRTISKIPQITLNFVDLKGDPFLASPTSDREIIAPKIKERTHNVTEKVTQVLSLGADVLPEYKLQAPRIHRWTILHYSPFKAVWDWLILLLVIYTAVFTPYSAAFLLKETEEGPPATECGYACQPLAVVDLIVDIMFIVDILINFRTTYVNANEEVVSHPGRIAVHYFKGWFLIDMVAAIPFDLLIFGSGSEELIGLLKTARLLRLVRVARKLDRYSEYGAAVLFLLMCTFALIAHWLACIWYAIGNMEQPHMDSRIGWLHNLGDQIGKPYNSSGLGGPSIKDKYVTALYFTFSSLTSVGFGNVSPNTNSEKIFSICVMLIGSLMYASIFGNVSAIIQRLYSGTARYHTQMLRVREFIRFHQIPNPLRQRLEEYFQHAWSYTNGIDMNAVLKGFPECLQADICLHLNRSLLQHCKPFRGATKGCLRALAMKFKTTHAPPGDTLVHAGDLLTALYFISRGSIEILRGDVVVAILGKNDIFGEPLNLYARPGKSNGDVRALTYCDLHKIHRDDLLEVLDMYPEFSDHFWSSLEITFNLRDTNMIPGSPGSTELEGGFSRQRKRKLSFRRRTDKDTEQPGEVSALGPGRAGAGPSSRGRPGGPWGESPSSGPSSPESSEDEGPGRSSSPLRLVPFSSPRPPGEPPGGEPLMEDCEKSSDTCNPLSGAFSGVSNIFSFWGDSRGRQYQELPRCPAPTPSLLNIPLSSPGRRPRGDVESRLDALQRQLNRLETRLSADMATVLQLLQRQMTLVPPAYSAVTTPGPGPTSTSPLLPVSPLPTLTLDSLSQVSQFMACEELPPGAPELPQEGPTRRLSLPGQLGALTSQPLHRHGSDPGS

`CC(C)(Oc1ccc(CCNC(=O)c2ccc(Cl)cc2)cc1)C(=O)O`: in [1], the activation was -5.13% (inactive). Further, the Potency result in assay [2], in [8], in assay [12], in assay [13] and in [14] was “inactive” each time. For the same molecule, the result in [3], in [4], in assay [5], in assay [7] and in [15] was inactive. Besides, the max response in assay [6] was 19.7%; in [9], 1.78%; in assay [10] it was -3.89% (inactive). Further, in [11], the activity change % (negative = inhibition) is 12.2% (inactive).
For the molecule `C[C@]12C=CC(=O)C=C1CC[C@H]1[C@@H]3C[C@@H](O)[C@](O)(C(=O)CO)[C@@]3(C)C[C@H](O)[C@@]12F`, in [1], the Potency is 0.112 µM (active). For the same molecule, the Potency entry in [2], in assay [8], in assay [18] and in assay [14] was “inactive” throughout. Also, the max response in [16] is 10.9%; in assay [6], -12%; in assay [9], -1.48%; in assay [10], -2.06% (inactive). Moreover, the call in assay [17], in [3], in [4], in assay [5] and in assay [7] was inactive. In assay [11], the activity change % (negative = inhibition) is -4.06% (inactive).
`CCN(CC)CCOCCOC(=O)C1(c2ccccc2)CCCC1`: the Potency in [18] was 12.6 µM (active). Besides, the Potency entry in assay [12], in [13], in assay [19], in assay [20] and in [14] was “inactive” each time. In addition, the call in assay [15] was inactive.
For the molecule `C[n+]1cc2c3c(ccc2c2ccc4cc5c(cc4c21)OCO5)OCO3`, the Potency entry in assay [18] was “inactive”. For the same molecule, the Potency in assay [12] was 7.21 µM (active); in assay [13], 3.22 µM (active); in [19], 8.09 µM (active); in assay [20] it was 15.8 µM (active).
Take `CN=C(NC#N)NCCSCc1nc[nH]c1C`: the max response in assay [16] is -4.23%; in [6], 10.9%; in assay [9], 1.01%; in assay [10] it was 4.57% (inactive). For the same molecule, the molecule was called inactive in assay [17], in assay [3], in assay [4], in assay [5] and in assay [7]. Also, the Potency result in assay [8], in assay [18], in assay [12], in [13] and in assay [14] was “inactive” in each case. The activity change % (negative = inhibition) in assay [11] was 11.1% (inactive).
Turning to `CC(=O)Oc1cc(C(C)C)c(OCCN(C)C)cc1C`, the Potency result in assay [18], in [12], in assay [13], in [19] and in assay [14] was “inactive” each time.
For `CC(=O)Nc1nnc(S(N)(=O)=O)s1`, the call in [3], in assay [7] and in assay [15] was inactive. Moreover, the values for the max response in assay [6], in [9] and in assay [10] were -3.24%, -6.44% and -1.61% (inactive), respectively. In assay [11], the activity change % (negative = inhibition) is -8.01% (inactive). In addition, the Potency result in assay [12], in assay [13] and in assay [14] was “inactive” in each case.
Consider `NC(N)=N/N=C/c1c(Cl)cccc1Cl`, for which, in [18], the Potency was 1.41 µM (active). Besides, the Potency result in assay [12], in assay [13], in assay [19] and in assay [14] was “inactive” throughout. For the same molecule, in assay [15], the molecule was called inactive.
Consider `CC(=O)[C@@]1(O)CC[C@H]2[C@@H]3CCC4=CC(=O)CC[C@]4(C)[C@H]3CC[C@@]21C`, for which the activation in assay [1] was 1.8% (inactive). For the same molecule, the call in assay [5] and in [7] was inactive. Also, the figures for the max response in [6], in [9] and in [10] were 13.3%, 9.81% and -1.98% (inactive), respectively. Moreover, the Potency entry in assay [18], in [12], in assay [13], in [19], in assay [20] and in assay [14] was “inactive” each time.

Values taken from PubChem BioAssay (NCATS).
